# Data published in PubChem BioAssay (Tox21).
# Results filed as inconclusive are left out. Values without a mark were called inactive. Active and inactive are the calls of the source. The call rests on the fitted dose curve; in most records, active means well fitted activation curve with a large enough effect in the signal ratio in the repeat runs (not every such curve was filed as active); inconclusive means weak or mixed curves; inactive means flat fitted curve, though single readings scatter; the % refers to the signal ratio.
# Experiment: qHTS assay to identify small molecule agonists of the TGF-beta/Smad signaling pathway (AID 1346859)
# Conditions: SBE-bla HEK293T, TGF-beta/Smad beta-lactamase reporter, 5 h; series mostly up to 76.8 µM; activation: at the top concentration
# Description: U.S. Tox21 Program National Center for Advancing Translational Sciences [NCATS] NIH Chemical Genomics Center [NCGC] U.S. Environmental Protection Agency [EPA] National Institutes of Environmental Health Sciences [NIEHS] National Toxicology Program [NTP] U.S. Food and Drug Administration [FDA] Tox21 Assay Overview: Transforming growth factor beta (TGF-beta) superfamily consists of a large number of structurally related dimeric proteins that act as hormones or local mediators in regulating a wide range of biological functions. This superfamily includes TGF-betas themselves, the bone morphogenetic proteins (BMPs) and the activins. These ligands induce oligomerization of serine/threonine receptor kinases and phosphorylate the cytoplasmic signaling molecules of Smad protein family. CellSensor SBE-bla HEK 293T cell line (Life Technologies, Carlsbad, CA), responsive to TGF-beta was used to screen Tox21 10K compound library for identification of agonists/antagonists of the Smad signaling pathway. This cell line contains a beta-lactamase reporter gene under control of the Smad binding element (SBE) stably integrated into HEK 293T cells.
# Tox21 Assay Protocol Summary: SBE-bla HEK 293T cells were dispensed at 4,000/well in 6 uL of assay medium into black wall/clear-bottom 1536-well plates using a Multidrop Combi (ThermoFisher Scientific, Waltham, MA) dispenser. After the assay plates were incubated at 37 C and 5% CO2 for an overnight, 23 nL of compounds dissolved in DMSO, positive controls or DMSO only was transferred to the assay plate by a Pintool station (Kalypsys, San Diego, CA). The assay plates were incubated at 37 C and 5% CO2 for 5 hr. One uL of LiveBLAzer B/G FRET substrate (Life Technologies) was added using a Flying Reagent Dispenser (Aurora Discovery, San Diego, CA) and the plates were incubated at room temperature for 2 hr. Fluorescence intensity (405 nm excitation, 460 nm and 530 nm emissions) was measured using an Envision plate reader (PerkinElmer, Shelton, CT).
# On the % scale 0 is the no-effect control and ±100 the full control effect.
Structure (SMILES),outcome,activation
c1ccc2[nH]cnc2c1,inactive,–
O=S(=O)(O)c1cc(S(=O)(=O)O)c2c(N=Nc3ccccc3)c(O)ccc2c1,inactive,–
CCCCNC(N)=O,inactive,–
COC(=O)c1ccccc1O,inactive,–
CCCCC(CC)COC(C)=O (stereo not given),inactive,–
O=S(=O)(O)CCS,inactive,–
O=C(O)c1cc(-c2ccccc2)nc2ccccc12,–,-6.25% [at 35.3 µM]
O=C1CCCCC1,inactive,–
Cn1c([N+](=O)[O-])cnc1COC(N)=O,inactive,–
C=C(C#N)C(=O)OCC,inactive,–
CCCCCCCCCCCCOCC1CO1 (stereo not given),inactive,–
CCCCC(CC)COC(=O)/C=C\C(=O)OCC(CC)CCCC (stereo not given),inactive,–
O=[N+]([O-])c1cc(N(CCO)CCO)ccc1NCCO,inactive,–
CC(C)(N=C=O)c1cccc(C(C)(C)N=C=O)c1,inactive,–
Clc1cc(Cl)c(Cl)cc1Cl,inactive,–
COCC(=O)O,inactive,–
CC1Cc2ccccc2N1NC(=O)c1ccc(Cl)c(S(N)(=O)=O)c1 (stereo not given),inactive,–
CCCCCCCCCCCCN,inactive,–
CCOC(=O)/C=C\C(=O)OCC,inactive,–
CCc1ccc(O)cc1,inactive,–

Structure (SMILES),outcome,activation
O=C(Oc1ccccc1)c1ccc(O)cc1,inactive,–
O=[N+]([O-])C(CO)(CO)CO,inactive,–
OC1CCCC1,inactive,–
C=C1CC[C@H](O)CC1=C/C=C1\CCC[C@]2(C)[C@@H]([C@H](C)/C=C/[C@H](C)C(C)C)CC[C@@H]12,–,-0.677%
CCCCC(CC)COC(=O)CCCCCCCC(=O)OCC(CC)CCCC (stereo not given),inactive,–
CC1(C)CC(N=C=O)CC(C)(CN=C=O)C1 (stereo not given),inactive,–
CS(=O)(=O)c1ccc([C@@H](O)[C@@H](CO)NC(=O)C(Cl)Cl)cc1,inactive,–
CC(C)(CO)COC(=O)C(C)(C)CO,inactive,–
CC(=O)CCc1ccccc1,inactive,–
O=C(c1cc(O)c(O)c(O)c1)c1ccc(O)c(O)c1O,inactive,–
CN(C)c1ccc(C(=N)c2ccc(N(C)C)cc2)cc1,inactive,–
OCCOCCOCCOCCO,inactive,–
O=[N+]([O-])c1cccc(Cl)c1,inactive,–
Oc1ccc2ccccc2c1,inactive,–
O=c1c(-c2ccc(O)cc2)coc2cc(O)ccc12,inactive,–
CC(=O)[C@@]1(O)CC[C@H]2[C@@H]3CCC4=CC(=O)CC[C@]4(C)[C@H]3CC[C@@]21C,–,-3.73% [at 35.3 µM]
NCCc1ccc(O)c(O)c1,inactive,–
O=S(=O)(Oc1ccc(Cl)cc1Cl)c1ccccc1,inactive,–
C=CC(=O)OCCCCCCCC(C)C,inactive,–
NS(=O)(=O)c1cc2c(cc1Cl)NC=NS2(=O)=O,inactive,–
